In the library only some 8.1% were active in any assay of this set; here they are far more common.
Epigenetic reg: epigenetic control regulation, reporter derepression; murine LDR cells, GFP reporter derepression, 30 h; 0.2% of 280,000 active; Potency, µM (highest dose often 53.9 µM), inactives show at the top dose GFP activation, usual class: activators; further: % of control where 0% means no effect; nearly all actives have a fitted effect of over 60% in size
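GFP-positive cell count by laser-scanning cytometry (objects 20–120 um) after 30 h, 37 C compound exposure of murine LDR cells; reporter is CMV-GFP integrated at a silenced locus, inducible by HDAC or DNMT inhibitors.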
PINK1 expr mod: changes PINK1 expression; Potency, µM (top dose mostly 76.6 µM), inactives show at the highest dose activation (PINK1 increase), usual class: activators; AID 624263; PINK1 immunofluorescence, high-content cytometry, 24 h; 0.2% of 410,000 active; active means well fitted activation curve with a large enough effect; inconclusive means small, poorly fitted or top-dose-only effect; cell line not stated here; further: % of control where 0% means no effect; nearly all actives have a fitted effect of over 65% in size
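Stable cell line, 250 cells/well, 12 h attachment; compounds pinned at 5 concentrations, 24 h; CCCP control. Fixed with nuclear dye, primary antibodies 12 h at 10 degrees C, secondary plus cell stain; laser-scanning cytometer read.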
RORgamma inh: blocks mouse ROR gamma transcriptional activity | P51450 | Drosophila S2 Gal4-RORgamma UAS-luciferase reporter, 20 h | Potency, µM (top dose mostly 53.6 µM), without a hit: top-dose activity change, negative = inhibition, actives largely listed as inhibitors | 5.4% of 310,000 active; further: on the % scale 0 is the no-effect control and ±100 the full control effect; nearly all actives have a fitted effect of over 60% in size
Target sequence (P51450 whole entry, looked up, the tested form may be a part): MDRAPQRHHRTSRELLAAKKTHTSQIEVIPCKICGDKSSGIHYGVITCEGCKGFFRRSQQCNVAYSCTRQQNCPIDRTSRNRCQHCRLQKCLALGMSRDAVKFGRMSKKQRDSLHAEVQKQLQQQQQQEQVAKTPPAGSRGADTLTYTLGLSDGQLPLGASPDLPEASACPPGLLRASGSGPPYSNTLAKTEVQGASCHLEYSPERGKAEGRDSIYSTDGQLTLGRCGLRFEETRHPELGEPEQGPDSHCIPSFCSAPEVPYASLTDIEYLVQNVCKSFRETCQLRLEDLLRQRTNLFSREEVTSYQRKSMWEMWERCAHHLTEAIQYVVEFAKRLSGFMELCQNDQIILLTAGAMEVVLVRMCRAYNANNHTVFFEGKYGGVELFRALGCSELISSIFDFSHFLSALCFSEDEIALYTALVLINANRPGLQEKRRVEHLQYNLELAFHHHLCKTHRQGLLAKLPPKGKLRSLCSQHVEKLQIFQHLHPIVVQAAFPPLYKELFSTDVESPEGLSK
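Using a luciferase readout, inhibitors were identified by reduced reporter activity in Drosophila cells coexpressing a copper-inducible Gal4–ROR gamma fusion and UAS-driven Photinus luciferase, incubated 20 hr after 700 uM copper sulfate.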
Gal4-VP16 FLuc: counter-screen for ROR gamma inhibitors: Gal4-VP16 reporter; 3.5% of 310,000 active; Potency, µM (series often up to 53.6 µM), inactives show at the top dose activity, negative = inhibition, usual class: inhibitors; Drosophila S2 Gal4-VP16 UAS-luciferase, luminescence, 20 h;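 further: Gal4-VP16 expression switched on by copper sulfate through the metallothionein promoter; on the % scale 0 is the no-effect control and ±100 the full control effect; nearly all actives have a fitted effect of over 50% in size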
ClpP mod: qHTS Assay for Activators of ClpP | ATP-dependent Clp protease proteolytic subunit (Bacillus subtilis (strain 168)), P80244 | purified B. subtilis ClpP, FRET peptide cleavage, 20 min | Potency, µM (doses to about 57.5 µM), without a hit: top-dose activity change, negative = active | 1.9% of 340,000 active | AID 651965, 2013; active means well fitted falling curve with a large enough effect; inconclusive means small, poorly fitted or top-dose-only effect; inactive means no such curve, though single readings can be large or run the other way; further: the source files actives as falling curves though it sought activators and does not explain the sign; nearly all actives have a fitted effect of over 65% in size
Target sequence (P80244 whole entry, looked up): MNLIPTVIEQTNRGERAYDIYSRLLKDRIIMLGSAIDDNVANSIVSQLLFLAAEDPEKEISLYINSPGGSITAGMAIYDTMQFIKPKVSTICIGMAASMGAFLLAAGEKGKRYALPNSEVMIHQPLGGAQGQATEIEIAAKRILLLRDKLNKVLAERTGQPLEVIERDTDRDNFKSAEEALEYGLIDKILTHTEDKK
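Purified B. subtilis ClpP, 10 microg/mL final in Tris/HCl pH8 with KCl, BSA, glycerol and Tween-20, cleaved an Abz/nitrotyrosine-quenched decapeptide. Fluorescence (ex 320, em 430) was read at 0 and 20 min at room temperature. Delta was normalized to 5.8 microM ADEP and DMSO/no-enzyme controls.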
Sfp inh: blocks B. subtilis Sfp PPTase activity; Biochemical Sfp PPTase activity, qHTS; Potency, µM, inactives show largest response in the series, negative = inhibition, most hits filed as inhibitors; 3.5% of 310,000 active;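 further: the enzyme is Sfp with the accession as filed and its product quenches rhodamine fluorescence; 0% = enzyme reaction without inhibitor and -100% = no enzyme wells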
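Buffer: 50 mM Hepes-Na pH 7.6, 10 mM MgCl2, 0.01% Nonidet P-40, 0.01% BSA. Enzyme 15 nM, pre-exposed to compound 15 min; substrates then added and fluorescence change tracked over 30 min.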
* hit, by the source's call; ? = inconclusive; . = no result shown; [ ] = remark or other dose. Unless noted, the call rests on the fitted dose curve; in most records, active means well fitted curve in the direction sought with a large enough effect; inconclusive means small, poorly fitted or top-dose-only effect, or another doubt; inactive means no such curve, though single readings can be large; an effect the other way counts as inactive or inconclusive. Potency means the concentration at half of the fitted maximal effect.

SMILES	Epigenetic reg	PINK1 expr mod	RORgamma inh	Gal4-VP16 FLuc	ClpP mod	Sfp inh
O=C(c1cnn(-c2nccc(-c3ccco3)n2)c1C1CC1)N1CCCCC1c1cccnc1 (stereo not drawn)	.	0%	.	.	.	.
Cc1cccc(NC(=O)NCCn2c(=O)oc3ccc(C)cc32)c1	5%	0%	.	.	0%	.
COC(=O)CSc1nnc(-c2ccco2)n1Cc1ccco1	-7%	0%	2%	-9%	1%	22µM*
COc1cc(OC)cc(C(=O)NNC(=S)NC(=O)c2cccnc2)c1	.	1%	11µM*	-22%	-1%	1%
C=CCSc1cc(C)nc2c(-c3ccc(Cl)cc3)c(C)nn12	-3%	3%[38.3 µM]	20µM*	?	11%	20%
O=Cc1ccc(-c2ccc(F)cc2)o1	-3%	4%	7%	-12%	?	9%
CC(C)COc1ccc(CC(=O)NO)cc1	.	0%	.	.	2%	.
Cc1csc(NC(=O)c2c(-c3c(Cl)cccc3Cl)noc2C)n1	5%	3%	-8%	0%	-4%	7%
CCCn1nnnc1SCC(=O)Nc1sc(C)c(C)c1C#N	1%	1%	20%	-8%	.	50µM*
Cc1n[nH]c(=S)n1/N=C/c1ccccc1OCc1ccc(Cl)cc1Cl	6%	13µM*	2.8µM*	7.1µM*	?	4%
O=C(C[n+]1ccccc1Br)c1ccc(-c2ccccc2)cc1	.	.	.	.	-25%	.
CCOC(=O)c1c(NC(=O)c2c(C)noc2C)sc2c1CCCCC2	-2%	0%	7%	-2%	-3%	56µM*
COCCN(C(=S)Nc1ccc(OC)cc1)C(C)c1cccs1 (stereo not drawn)	0%	0%	13µM*	?	2%	11%
O=C(c1ccc2c3c(cccc13)CC2)C1CCCN(Cc2ccccn2)C1 (stereo not drawn)	3%	1%	3.5µM*	11µM*	.	-16%
O=c1ccn(Cc2ccccc2)c(SCc2ccccc2)n1	.	3%	.	.	16µM*	.
Cc1ccc(CN2CCc3nnc(C(NC(=O)c4ccoc4)C(C)C)n3CC2)cc1C (stereo not drawn)	.	0%	.	.	.	.
CN(CCO)C(=O)c1cn(C2CCCN(Cc3ccc(C(F)(F)F)cc3)C2)nn1 (stereo not drawn)	.	0%	.	.	.	.
O=C(CN1C(=O)c2ccccc2S1(=O)=O)c1ccc2c(c1)OCCCO2	1%	3%	0.28µM*	0.71µM*	.	1%
CCc1ccccc1NC(=O)Cn1c(=O)n(Cc2ccc(OC)cc2)c(=O)c2oc3ccccc3c21	3%	-1%	.	.	-1%	.
CSc1nccc(-c2cc(Cl)c3c(c2)CC(CNC(=O)c2nonc2C)O3)n1 (stereo not drawn)	.	0%	.	.	.	.
C/C(=N\NC(=O)c1ccc(Cl)cc1)c1ccc(Br)s1	5%	-1%	0.35µM*	1.1µM*	-3%	11%
Cc1oc2c(c(C)cc3oc(=O)c(CC(=O)NCc4ccc(F)cc4)c(C)c32)c1C	-2%	0%	.	.	5%	.
Cc1ccc(N2CCN(C(=S)c3ccc(-c4cccc([N+](=O)[O-])c4)o3)CC2)cc1	4%	1%	0%	0%	-2%	14µM*
Cc1ccc(CNC(=O)c2ccc(CNS(=O)(=O)c3ccc4c(c3)C(C)(C)C(=O)N4C)cc2)o1	.	1%	-16%	-24%	-2%	50µM*
CCc1ccc(NC(=O)C2CCN(C(=O)N3CC(CC)Oc4ccccc43)CC2)cc1 (stereo not drawn)	1%	0%	.	.	1%	.
SMILES	Epigenetic reg	PINK1 expr mod	RORgamma inh	Gal4-VP16 FLuc	ClpP mod	Sfp inh
S=C(c1ccc(N2CCCC2)c(Br)c1)N1CCCCC1	0%	4%	20µM*	-22%	0%	-3%
Cc1ccc(C)c(NC(=O)Cn2c(=O)n(CC3CCCO3)c(=O)c3ccccc32)c1 (stereo not drawn)	0%	0%	.	.	-21%	.
Cc1cccc(CSc2ccc3nnc(CCNS(=O)(=O)c4ccccc4)n3n2)c1	-1%	0%	.	.	-3%	.
O=C(NCc1ccccc1)N(Cc1cc2cc3c(cc2[nH]c1=O)OCO3)CC1CCCO1 (stereo not drawn)	-3%	-1%	28%	-6%	28µM*	4%
CSc1ncc(C(=O)NCc2ccc(C)cc2)c(-c2ccccc2)n1	1%	1%	.	.	-1%	.
CCOC(=O)C1CCN(C(=S)NC(=O)c2cccs2)CC1	.	1%	5.6µM*	4.5µM*	.	-7%
Cc1cccc(C(=O)NNC(=O)c2c(-c3ccccc3Cl)noc2C)c1O	.	7%	10µM*	-26%	.	26%
CCn1c(-c2ccc(Cl)cc2)n[nH]c1=S	1%	-1%[38.3 µM]	10µM*	13µM*	-6%	2%
C=CC(=O)NCC1OCCc2ccccc21 (stereo not drawn)	1%	1%	6%	-1%	.	12%
CC[C@H](C)[C@@H]1NC(=O)[C@H]([C@@H](C)CC)NC(=O)[C@@H](CC(C)C)NC(=O)[C@H](Cc2ccccc2)NC(=O)[C@H](Cc2ccccc2)NC(=O)[C@@H]2CCCN2C(=O)[C@@H]2CCCN2C(=O)[C@H](C(C)C)NC(=O)[C@H](CC(C)C)NC1=O	.	8%	.	.	2%	.
Cc1cccc(CCNC(=O)Cn2ncc3c(=O)oc4ccccc4c32)c1	-2%	2%	.	.	3%	.
CSCCC(NC(=O)c1cccc([N+](=O)[O-])c1)C(=O)O (stereo not drawn)	-1%	1%	4%	-2%	25µM*	15%
CC1(C)CC(=O)C(=Cc2cn(-c3ccccc3)nc2-c2ccccc2)C(=O)C1	.	1%	.	.	0%	.
O=C(NCCc1nc2ccccc2n1CCCOc1ccc2ccccc2c1)C1CCCCC1	.	?	.	.	-28%	.
Cc1cc(C(C)(C)C)ccc1OCCCCN1CCCC1	1%	1%	93%	?	4%	5%
O=C(c1cccs1)N1CCCc2cc(NS(=O)(=O)c3ccc(F)cc3)ccc21	15%	3%	.	.	1%	.
Cc1ccccc1NC(=S)N1CCCCCC1	.	2%	11µM*	-27%	0%	10%
CCOC(=O)c1ccc(NC(=S)Nc2ccc3[nH]c(=O)[nH]c3c2)cc1	-1%	2%	8%	-22%	.	40µM*
CCC(=O)Nc1nnc(SCC(=O)c2ccc3c(c2)Cc2ccccc2-3)s1	-1%	14%[38.3 µM]	2%	-4%	-1%	56µM*
COc1ccnc(CSC(N)=Nc2ccccc2C(F)(F)F)c1	-1%	-1%	?	-16%	1%	?
CCCCC/C(C=O)=C/c1ccccc1	.	.	-15%[10 µM]	1%	.	-1%
CCN(C(=O)CSc1nc2nc(C)cc(C)n2n1)C1CCS(=O)(=O)C1 (stereo not drawn)	-2%	0%	-12%	4%	16µM*	4%
COc1ccc(-c2cc(C(=O)NC(C)c3ccccc3)c3cc(C(C)C)ccc3n2)cc1 (stereo not drawn)	0%	-1%	.	.	?	.

High-throughput results (PubChem)
